Common to all, as to test: DAPPL (digital affinity profiling via proximity ligation, sequencing); 10 mM Tris-HCl pH 7.5, 50 mM NaCl, 1 mM DTT, 4% glycerol, room temperature, 30 min; GST-TFs on glutathione beads, 16-mer random dsDNA library, 0.1% formaldehyde crosslink after washing; high values mean tight binding
Conditions in all cases: protein: recombinant; tags: N-terminal GST; dsDNA, one strand shown

One assay deals with T1, EHF (Homo sapiens, UniProt Q9NZC4 1-300).
T1 sequence: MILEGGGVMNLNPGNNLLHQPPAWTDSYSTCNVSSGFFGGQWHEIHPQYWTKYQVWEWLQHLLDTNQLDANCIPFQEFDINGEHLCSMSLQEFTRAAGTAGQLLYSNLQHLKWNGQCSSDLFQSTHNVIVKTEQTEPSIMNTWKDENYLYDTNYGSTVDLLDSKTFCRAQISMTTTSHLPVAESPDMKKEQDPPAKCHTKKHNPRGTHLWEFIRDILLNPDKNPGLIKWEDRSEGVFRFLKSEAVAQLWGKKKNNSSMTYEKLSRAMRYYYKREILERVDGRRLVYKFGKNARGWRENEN
The essentials:
(§1)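 Binding signal is given per hexamer as its read frequency for a factor divided by its frequency in the tag-only sample. GST-fused human transcription factors were expressed in yeast, captured on glutathione beads, barcoded with DNA and pooled with that sample, then incubated with 200 nmole of a 16-mer random double-stranded DNA library in Tris/NaCl/DTT/glycerol buffer for 30 min at room temperature. The pools were then washed, crosslinked, proximity-ligated, amplified by PCR and sequenced on an Illumina NextSeq500.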

The target in the next assay is SPIB (Homo sapiens, UniProt Q01892 1-262). In short, it runs like this: as §1
Chain of SPIB (Q01892 whole entry): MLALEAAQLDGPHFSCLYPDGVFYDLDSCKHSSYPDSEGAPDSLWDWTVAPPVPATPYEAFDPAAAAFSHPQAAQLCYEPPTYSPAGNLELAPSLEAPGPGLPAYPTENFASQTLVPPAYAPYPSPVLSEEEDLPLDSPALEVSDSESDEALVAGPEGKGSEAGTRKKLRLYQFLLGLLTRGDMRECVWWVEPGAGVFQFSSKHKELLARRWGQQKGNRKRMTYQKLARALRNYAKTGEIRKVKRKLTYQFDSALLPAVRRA
The next assay addresses T2, ELK3 (Homo sapiens, UniProt P41970 1-407).
T2 sequence: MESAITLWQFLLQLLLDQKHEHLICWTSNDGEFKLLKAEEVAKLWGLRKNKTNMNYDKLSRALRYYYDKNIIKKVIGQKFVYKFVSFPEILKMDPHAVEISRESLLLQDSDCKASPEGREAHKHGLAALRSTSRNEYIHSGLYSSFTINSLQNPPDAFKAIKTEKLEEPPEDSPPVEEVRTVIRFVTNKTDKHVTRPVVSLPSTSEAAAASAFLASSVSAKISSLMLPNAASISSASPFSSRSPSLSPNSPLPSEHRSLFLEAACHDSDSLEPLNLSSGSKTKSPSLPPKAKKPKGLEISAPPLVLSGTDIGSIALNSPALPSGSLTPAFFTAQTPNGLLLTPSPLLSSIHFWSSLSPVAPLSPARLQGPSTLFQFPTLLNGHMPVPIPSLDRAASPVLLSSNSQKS
In short, it runs like this: as §1

A further assay addresses T3, SPIC (Homo sapiens, UniProt Q8N5J4 1-248).
T3 sequence: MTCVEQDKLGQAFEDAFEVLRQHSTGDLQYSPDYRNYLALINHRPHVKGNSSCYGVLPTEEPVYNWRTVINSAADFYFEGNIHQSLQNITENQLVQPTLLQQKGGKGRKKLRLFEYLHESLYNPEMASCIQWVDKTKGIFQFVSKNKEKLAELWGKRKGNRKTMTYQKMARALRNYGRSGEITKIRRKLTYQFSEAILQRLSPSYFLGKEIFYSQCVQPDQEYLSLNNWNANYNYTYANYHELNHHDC
In short, it runs like this:
as §1

Another assay has as its target T4, ELK4 (Homo sapiens, UniProt P28324-2 1-405).
T4 sequence: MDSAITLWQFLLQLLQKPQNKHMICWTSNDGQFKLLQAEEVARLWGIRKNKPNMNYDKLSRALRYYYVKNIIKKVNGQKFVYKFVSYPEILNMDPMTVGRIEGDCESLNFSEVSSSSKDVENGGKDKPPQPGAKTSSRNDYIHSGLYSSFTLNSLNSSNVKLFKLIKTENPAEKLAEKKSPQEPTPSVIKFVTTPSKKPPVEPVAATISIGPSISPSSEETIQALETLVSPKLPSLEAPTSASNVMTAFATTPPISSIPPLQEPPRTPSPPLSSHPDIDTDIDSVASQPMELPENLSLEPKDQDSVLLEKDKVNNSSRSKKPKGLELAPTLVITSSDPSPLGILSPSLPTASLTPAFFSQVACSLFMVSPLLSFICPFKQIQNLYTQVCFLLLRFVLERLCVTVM
The essentials: as §1

A further assay concerns the target T5, ETV2 (Homo sapiens, UniProt O00321 1-342).
T5 sequence: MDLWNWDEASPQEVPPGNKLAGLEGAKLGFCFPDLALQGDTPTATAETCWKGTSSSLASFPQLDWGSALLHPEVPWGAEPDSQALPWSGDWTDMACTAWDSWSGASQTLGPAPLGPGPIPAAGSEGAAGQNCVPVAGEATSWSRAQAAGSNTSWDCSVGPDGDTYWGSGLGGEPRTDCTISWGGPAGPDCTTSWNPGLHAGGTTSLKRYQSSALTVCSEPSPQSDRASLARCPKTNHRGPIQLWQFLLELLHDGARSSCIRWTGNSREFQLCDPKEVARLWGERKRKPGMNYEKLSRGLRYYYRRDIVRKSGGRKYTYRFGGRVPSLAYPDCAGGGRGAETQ
The essentials:
as §1

For a further assay, the target named is T6, GABPA (Homo sapiens, UniProt Q06546 1-454).
T6 sequence: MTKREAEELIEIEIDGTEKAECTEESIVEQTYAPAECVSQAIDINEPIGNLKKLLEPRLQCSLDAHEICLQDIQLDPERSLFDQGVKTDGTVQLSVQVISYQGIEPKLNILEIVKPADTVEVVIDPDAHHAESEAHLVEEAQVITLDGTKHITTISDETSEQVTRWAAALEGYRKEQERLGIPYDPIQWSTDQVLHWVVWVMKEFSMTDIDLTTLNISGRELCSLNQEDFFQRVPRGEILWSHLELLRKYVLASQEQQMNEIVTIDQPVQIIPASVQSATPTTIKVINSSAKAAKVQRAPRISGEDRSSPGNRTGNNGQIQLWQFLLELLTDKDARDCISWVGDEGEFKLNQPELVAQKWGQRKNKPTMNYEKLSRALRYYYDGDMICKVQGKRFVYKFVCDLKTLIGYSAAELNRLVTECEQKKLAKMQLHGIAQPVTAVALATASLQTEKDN
The essentials:
as §1

A further assay addresses ELF1 (Homo sapiens, UniProt P32519 1-619). The essentials: as §1
The next assay has as its target ETV1 (Homo sapiens, UniProt P50549 1-477). The essentials: as §1
The target of the next assay is T7, ETS2 (Homo sapiens, UniProt P15036 1-469).
T7 sequence: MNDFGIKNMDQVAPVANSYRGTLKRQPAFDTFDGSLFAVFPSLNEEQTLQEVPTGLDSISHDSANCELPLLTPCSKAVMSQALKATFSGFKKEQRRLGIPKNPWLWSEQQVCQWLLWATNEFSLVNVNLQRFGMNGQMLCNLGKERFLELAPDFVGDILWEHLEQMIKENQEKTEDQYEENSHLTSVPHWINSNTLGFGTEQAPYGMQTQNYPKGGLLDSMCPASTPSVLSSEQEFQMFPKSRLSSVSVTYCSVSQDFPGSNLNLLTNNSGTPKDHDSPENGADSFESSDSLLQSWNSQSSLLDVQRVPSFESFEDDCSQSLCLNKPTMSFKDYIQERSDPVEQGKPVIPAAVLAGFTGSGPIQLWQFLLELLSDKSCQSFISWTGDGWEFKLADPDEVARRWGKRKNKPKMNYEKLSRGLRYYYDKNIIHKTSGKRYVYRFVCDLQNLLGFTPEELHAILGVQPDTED
In short, it runs like this: as §1

Another assay concerns the target T8, ERG (Homo sapiens, UniProt P11308 1-479).
T8 sequence: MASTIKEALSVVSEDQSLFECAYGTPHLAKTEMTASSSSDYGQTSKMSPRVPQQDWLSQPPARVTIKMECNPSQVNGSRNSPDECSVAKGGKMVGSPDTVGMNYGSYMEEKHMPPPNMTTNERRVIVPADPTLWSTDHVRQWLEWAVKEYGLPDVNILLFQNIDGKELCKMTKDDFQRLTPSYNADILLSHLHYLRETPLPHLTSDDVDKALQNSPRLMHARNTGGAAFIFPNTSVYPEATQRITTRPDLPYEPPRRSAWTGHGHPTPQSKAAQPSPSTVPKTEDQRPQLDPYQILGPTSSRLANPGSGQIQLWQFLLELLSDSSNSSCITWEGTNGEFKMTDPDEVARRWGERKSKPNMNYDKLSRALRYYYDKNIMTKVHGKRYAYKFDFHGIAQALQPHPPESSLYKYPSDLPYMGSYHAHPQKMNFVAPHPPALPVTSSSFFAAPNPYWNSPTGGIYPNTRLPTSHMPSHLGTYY
The essentials: as §1

In a further assay the target is SPI1 (Homo sapiens, UniProt P17947 1-270). The essentials:
as §1

The target in another assay is T9, ELF3 (Homo sapiens, UniProt P78545 1-371).
T9 sequence: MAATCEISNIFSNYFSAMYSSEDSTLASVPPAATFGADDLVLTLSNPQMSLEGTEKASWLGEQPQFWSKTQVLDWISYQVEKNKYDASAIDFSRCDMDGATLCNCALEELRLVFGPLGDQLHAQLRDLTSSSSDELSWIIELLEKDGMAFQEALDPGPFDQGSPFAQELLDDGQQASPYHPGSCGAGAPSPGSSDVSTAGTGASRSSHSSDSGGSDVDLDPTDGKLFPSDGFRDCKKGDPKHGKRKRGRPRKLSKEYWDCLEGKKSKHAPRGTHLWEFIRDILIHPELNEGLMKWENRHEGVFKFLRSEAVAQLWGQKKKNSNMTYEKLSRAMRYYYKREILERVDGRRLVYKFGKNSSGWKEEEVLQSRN
The essentials: as §1

The target in another assay is T10, ETV7 (Homo sapiens, UniProt Q9Y603 1-341).
T10 sequence: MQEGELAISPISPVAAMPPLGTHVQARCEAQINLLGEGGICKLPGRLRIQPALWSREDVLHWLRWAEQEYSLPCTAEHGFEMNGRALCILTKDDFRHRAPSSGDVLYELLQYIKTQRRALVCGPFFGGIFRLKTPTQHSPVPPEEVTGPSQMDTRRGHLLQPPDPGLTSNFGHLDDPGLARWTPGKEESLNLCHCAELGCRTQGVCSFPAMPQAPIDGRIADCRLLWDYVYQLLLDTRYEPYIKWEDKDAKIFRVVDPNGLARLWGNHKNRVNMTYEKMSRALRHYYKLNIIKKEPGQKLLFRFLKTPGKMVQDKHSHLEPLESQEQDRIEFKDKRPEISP
The essentials:
as §1

A further assay addresses T11, ELF5 (Homo sapiens, UniProt Q9UKW6-2 1-255).
T11 sequence: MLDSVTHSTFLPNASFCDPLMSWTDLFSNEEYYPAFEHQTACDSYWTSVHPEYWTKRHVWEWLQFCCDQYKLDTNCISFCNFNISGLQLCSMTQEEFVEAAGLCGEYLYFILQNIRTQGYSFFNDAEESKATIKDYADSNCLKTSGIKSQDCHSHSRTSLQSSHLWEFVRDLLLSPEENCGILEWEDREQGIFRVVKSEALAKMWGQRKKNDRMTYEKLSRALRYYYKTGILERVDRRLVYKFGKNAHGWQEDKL
In short, it runs like this: as §1

The next assay deals with ETV6 (Homo sapiens, UniProt P41212 1-452). The essentials: as §1
Chain of ETV6 (P41212 whole entry): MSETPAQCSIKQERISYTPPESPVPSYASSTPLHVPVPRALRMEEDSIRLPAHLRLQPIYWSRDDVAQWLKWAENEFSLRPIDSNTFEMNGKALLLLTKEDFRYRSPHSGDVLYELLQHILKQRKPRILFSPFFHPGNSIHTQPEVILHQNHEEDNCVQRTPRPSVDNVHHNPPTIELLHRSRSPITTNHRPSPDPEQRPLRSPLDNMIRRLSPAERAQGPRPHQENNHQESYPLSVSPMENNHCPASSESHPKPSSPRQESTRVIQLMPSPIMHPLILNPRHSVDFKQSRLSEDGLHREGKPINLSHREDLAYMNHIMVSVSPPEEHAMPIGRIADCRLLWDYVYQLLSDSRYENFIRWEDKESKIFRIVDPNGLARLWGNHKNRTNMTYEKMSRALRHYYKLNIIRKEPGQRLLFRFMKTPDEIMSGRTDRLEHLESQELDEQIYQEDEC

Chain of ETV1 (P50549 whole entry): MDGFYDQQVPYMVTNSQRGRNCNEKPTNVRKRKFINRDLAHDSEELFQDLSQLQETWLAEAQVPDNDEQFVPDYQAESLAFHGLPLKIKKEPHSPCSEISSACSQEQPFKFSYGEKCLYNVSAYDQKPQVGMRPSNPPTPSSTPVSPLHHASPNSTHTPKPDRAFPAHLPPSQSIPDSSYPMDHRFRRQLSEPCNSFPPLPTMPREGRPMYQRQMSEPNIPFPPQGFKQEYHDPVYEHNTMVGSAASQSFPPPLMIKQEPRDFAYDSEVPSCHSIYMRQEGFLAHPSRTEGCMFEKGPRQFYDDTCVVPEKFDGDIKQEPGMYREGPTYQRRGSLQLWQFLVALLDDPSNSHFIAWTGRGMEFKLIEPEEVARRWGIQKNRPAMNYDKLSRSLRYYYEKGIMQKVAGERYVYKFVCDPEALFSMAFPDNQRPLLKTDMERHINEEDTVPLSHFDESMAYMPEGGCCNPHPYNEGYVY
Chain of ELF1 (P32519 whole entry): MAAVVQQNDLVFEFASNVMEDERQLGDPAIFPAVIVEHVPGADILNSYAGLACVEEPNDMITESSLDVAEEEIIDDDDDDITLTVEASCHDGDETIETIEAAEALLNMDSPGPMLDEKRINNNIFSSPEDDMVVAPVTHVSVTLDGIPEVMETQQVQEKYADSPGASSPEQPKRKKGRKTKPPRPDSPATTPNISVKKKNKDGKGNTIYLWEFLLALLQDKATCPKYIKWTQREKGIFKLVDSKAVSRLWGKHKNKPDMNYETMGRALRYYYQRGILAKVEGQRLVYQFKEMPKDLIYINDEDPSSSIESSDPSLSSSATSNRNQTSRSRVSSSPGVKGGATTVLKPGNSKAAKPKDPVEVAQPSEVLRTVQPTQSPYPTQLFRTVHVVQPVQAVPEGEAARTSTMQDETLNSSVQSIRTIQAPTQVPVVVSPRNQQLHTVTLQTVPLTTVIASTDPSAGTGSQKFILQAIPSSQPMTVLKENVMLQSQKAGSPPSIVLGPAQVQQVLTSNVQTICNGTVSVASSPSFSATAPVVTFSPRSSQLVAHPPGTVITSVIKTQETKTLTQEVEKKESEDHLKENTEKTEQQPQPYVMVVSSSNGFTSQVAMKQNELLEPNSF

With CGCGCA, the binding signal was 1.07 fold enrichment (6-mer frequency, TF over GST control) with EHF; 1.04 fold enrichment (6-mer frequency, TF over GST control) with SPIB; 1.01 fold enrichment (6-mer frequency, TF over GST control) with ELK3; 1.01 fold enrichment (6-mer frequency, TF over GST control) with SPIC; 1.13 fold enrichment (6-mer frequency, TF over GST control) with ELK4; 1.02 fold enrichment (6-mer frequency, TF over GST control) in the assay with ETV2.

As to CACTGA, the binding signal in the assay with GABPA is 1.09 fold enrichment (6-mer frequency, TF over GST control); with ELF1, 1.02 fold enrichment (6-mer frequency, TF over GST control); in the assay with ELK3, 1.07 fold enrichment (6-mer frequency, TF over GST control); with SPIC it was 1.06 fold enrichment (6-mer frequency, TF over GST control); with ELK4, 1.01 fold enrichment (6-mer frequency, TF over GST control); with ETV1, 1.09 fold enrichment (6-mer frequency, TF over GST control). The binding signal with ETS2 is 1.04 fold enrichment (6-mer frequency, TF over GST control).

As to AGGGAA, the binding signal with ERG was 1.02 fold enrichment (6-mer frequency, TF over GST control); in the assay with EHF, 1.04 fold enrichment (6-mer frequency, TF over GST control); in the assay with SPI1, 1.39 fold enrichment (6-mer frequency, TF over GST control); with SPIB, 1 fold enrichment (6-mer frequency, TF over GST control); in the assay with SPIC, 1.01 fold enrichment (6-mer frequency, TF over GST control); in the assay with ELF3 it was 1.01 fold enrichment (6-mer frequency, TF over GST control). Also, the binding signal in the assay with ETV7 is 1.06 fold enrichment (6-mer frequency, TF over GST control); with ELF5, 1.24 fold enrichment (6-mer frequency, TF over GST control); with ETV6 it was 1.03 fold enrichment (6-mer frequency, TF over GST control).

The values above are taken from paper PMC7862700, “An all-to-all approach to the identification of sequence-specific readers for epigenetic DNA modifications on cytosine”.
